Experimental findings from PubChem BioAssay (NCI) are described below.

Compounds without any hit were thinned out: in the full panel of roughly 83,000, 20% have a hit.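 Assay: single dose, 48 h. Readout: percent growth (0 = no net growth; negative = cell death). Active: <10.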 A number with no mark means an inactive call. Calls of active or inactive are those of the source.

The assay relates to TK-10 renal. In words: NCI-60 one-dose screen, 48 h (100 = growth as untreated, 0 = no growth, -100 = all killed). The conditions noted are these: 10 µM unless noted. On the procedure:
Growth inhibition of the TK-10 human tumor cell line is measured as a screen for anti-cancer activity. Cells are grown in 96 well plates and exposed to the test compound for 48 hours. Compounds are tested at a single concentration, which is 10^-5 M for most compounds. The reported endpoint is percent growth (GI% or GIPRCNT), where numbers from 0 - 100% represent growth inhibition, and numbers from -100% - 0 represent cell death. For example, a value of 40 represents 60% growth inhibition. A value of 0 means no net growth occurred over the course of the experiment. A value of -40 indicates 40% of cells at the beginning of the experiment died by the end of the experiment. A value of -100 means all cells are dead at the end of the experiment.
NCI-60 Human Tumor Cell Lines Screen was performed using the standard one-dose NCI protocol, which is described in more detail at https://dtp.cancer.gov/discovery_development/nci-60/default.htm.
Compounds with GIPRCNT values below 10 were considered active. Activity score was based on GIPRCNT using the following formula: […]
Score is 0 for GIPRCNT values of 100 or above, 50 for GIPRCNT values of 0, and 100 for GIPRCNT values of -100.
For `O=C1/C(=C\c2cccn2C(=O)c2ccccc2)c2ccccc2N1c1c(Cl)cccc1Cl`, the growth is 86.4%.
Then `COc1ccc2[nH]c(C(=O)OCc3ccc4c(Br)cc(Br)c(O)c4n3)cc2c1`, with -95.6% (active).
The value for `O=C(NCCNC(=O)c1cc(S(=O)(=O)NCCc2ccccc2)c(O)c(O)c1O)c1cc(S(=O)(=O)NCCc2ccccc2)c(O)c(O)c1O` was 96.6%; that for `CCOc1cccc(/C=N/NC(=O)c2ccc(Nc3ccnc(C(F)(F)F)c3)cc2)c1O` was 28.4%; that for `Cc1ccc(NC(=O)Cn2nncc2CN2C(=O)CSC2=O)cc1C` was 98.8%.
Then `NS(=O)(=O)c1ccc(N2N=C(c3cccs3)CC2c2ccccc2O)cc1` (stereo not given), with 23.5%; and `Clc1ccccc1Nc1nnc(-c2ccncc2)s1`, with 111%.
Take `COc1c(B(O)O)cccc1-c1nc2ccc3[nH]ncc3c2c2c1CCCC2`: the growth is 11.5%.
The value for `C#CC[C@@H]1C[C@]2(C)[C@H]3CC=C4[C@H]5[C@@H](C)[C@H](C)CC[C@]5(C(=O)NCCCN5CCN(CCCN)CC5)CC[C@@]4(C)[C@]3(C)CC[C@H]2C(C)(C)[C@H]1OC(C)=O` was -32.8% (active).
The value for `O=C(CSc1ccc(Cl)cc1)Nc1ccc(-c2nc3ccccc3s2)c(Cl)c1` was 85.4%.
Consider `CC1C2CCC(C2)C1COCCOCCO` (stereo not given), for which the growth is 109%.
For the compound `O=C(Oc1c(Cl)c(Cl)c(Cl)c(Cl)c1Cl)C1CCCN1C(=O)OCc1ccccc1` (stereo not given), the growth was 67.3%.
For `NNC(=O)Cc1ccccc1`, the growth was 111%.
The value for `O=C(Cn1nncc1CN1C(=O)CSC1=O)Nc1ccc(F)cc1` was 97.9%.
`COc1cc(CN2CCO[C@H](COc3cccc(F)c3)C2)ccc1Cl`: the growth was 46.9%.
Then `COc1ccc(-c2oc(=O)ccc2-c2cc(OC)c(OC)c(OC)c2)cc1F`, with 88.2%; and `COC(=O)c1ccc(NC(N)=NCCC(C)(C)c2ccc(C(F)(F)F)cc2)nc1`, with 49.6%; and `Oc1ccc(-c2cnc(-c3ccccc3)[nH]2)c(O)c1`, with 112%.
The value for `O=C(CN1CCN(c2ccccc2)CC1)N1CCN(c2nnc(-c3ccc(Cl)cc3)c(-c3ccc(Cl)cc3)n2)CC1` was 73.4%.
Take `CCN(C)CCCOc1ccc(/C(=C(\C)Cc2cccc(OC)c2)c2ccc(OC(C)=O)cc2)cc1`: the growth was 95%.
Then `O=C1C2=C(C(=O)c3c(O)ccc(O)c31)N(c1ccc(N3CCOCC3)nc1)Cc1ccccc1O2`, with -98.7% (active).
In the case of `O=C(Nc1ccc(Cl)c(C(F)(F)F)c1)c1ccc(Nc2ccc(Cl)nn2)cc1`, the growth was 68.1%.
For `Cc1ccc(NC(=O)c2[nH]c(SCCN(C)C)nc2-c2ccc(F)cc2)cc1Nc1ccc2ncn(C)c(=O)c2c1`, the growth was 63%.
As for `CCN(CC)C(Cl)=Nc1ccc(Cl)cc1`, the growth is 101%.
Then `COc1ccc2[nH]cc(C(c3ccc(Cl)cc3)N3CCCC3)c2c1` (stereo not given), with 87.6%; and `COc1ccc(Nc2ncnc3c2sc2nc(C)cc(C)c23)cc1`, with 115%.
Then `Fc1ccc(-c2nnc(N3CCOCC3)c3ccccc23)cc1`, with 138%; and `CCOC(=O)c1ccc(N(CCC(=O)O)C(C)=O)cc1`, with 105%; and `Cc1[nH]nc2ccc3nc(-c4ccc5[nH]ncc5c4)c4c(c3c12)CCCC4`, with 10.3%.
The value for `C=CCn1c(C)nc2cc(Nc3nc(Nc4ccc5nc(C)n(CC=C)c5c4)nc4ccccc34)ccc21` was 130%.
Regarding `C#CCNC(=S)N/N=C(\C)c1ccccn1`, the growth was 50.9%.
On to `Cc1nc2ccc(Nc3nc(N4CCOCC4)nc(N4CCN(C)CC4)n3)cc2n1Cc1ccccc1`, for which the growth is 87.2%.
The value for `CC(C)NC(=O)OCC#CCOC(=O)NC(C)C` was 99.3%; that for `COc1cc(-c2csc(NC(=O)Nc3cccc(C(F)(F)F)c3)n2)cc(OC)c1OC` was 49.4%; that for `O=C(OCc1ccc2c(Br)cc(Br)c(O)c2n1)c1cc2ccccc2[nH]1` was -94.2% (active).
`COc1ccc(-c2nc(-c3ccccc3OCc3ccccc3OC)nc(C)c2C(C)=O)cc1`: the growth was 103%.
The value for `CCCCCCCCCCCCCC(=S)NCCCC[C@H](NC(=O)OCc1ccccc1)C(=O)Nc1ccccc1` was 44.2%; that for `OC(c1cc2cc(Cl)ccc2c2cc(C(F)(F)F)ccc12)C1CCCCN1` (stereo not given) was -96.4% (active); that for `COc1ccc(OC)c(Nc2nc(-c3c(C)nc4sccn34)cs2)c1` was 98%.
Regarding `COc1cc2nccc(Oc3ccc(NC(=O)C4(C(=O)Nc5c(F)cc(F)cc5F)CC4)cc3)c2cc1Oc1ccc(N)cn1`, the growth is 84.5%.
